Myeloid diff MLP = induction of myeloid progenitor differentiation, primary screen, cell-based, flow cytometry, MLPCN library. calls only at 10 µM. hit rate 1% among 360,000. ER-HoxA9 myeloid progenitors, lysozyme-GFP differentiation;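 active = normalized GFP-positive differentiation at or above the plate's own cutoff, the solvent-only control mean plus 3 SD; inconclusive = no clear call, values can overlap the other calls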;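 note: cells exposed to compound for four days before flow analysis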
HNF4A DNA FP = change in binding of human HNF4A to DNA, primary screen, biochemical, fluorescence polarization, FITC-DNA | activity change, % at 10 µM | AID 1224865, 2016 | hit rate 0.3% among 360,000 | 1 h; in the data active = activity change above about 30%, passing the limit was not always enough
Target sequence (P41235 whole entry, looked up): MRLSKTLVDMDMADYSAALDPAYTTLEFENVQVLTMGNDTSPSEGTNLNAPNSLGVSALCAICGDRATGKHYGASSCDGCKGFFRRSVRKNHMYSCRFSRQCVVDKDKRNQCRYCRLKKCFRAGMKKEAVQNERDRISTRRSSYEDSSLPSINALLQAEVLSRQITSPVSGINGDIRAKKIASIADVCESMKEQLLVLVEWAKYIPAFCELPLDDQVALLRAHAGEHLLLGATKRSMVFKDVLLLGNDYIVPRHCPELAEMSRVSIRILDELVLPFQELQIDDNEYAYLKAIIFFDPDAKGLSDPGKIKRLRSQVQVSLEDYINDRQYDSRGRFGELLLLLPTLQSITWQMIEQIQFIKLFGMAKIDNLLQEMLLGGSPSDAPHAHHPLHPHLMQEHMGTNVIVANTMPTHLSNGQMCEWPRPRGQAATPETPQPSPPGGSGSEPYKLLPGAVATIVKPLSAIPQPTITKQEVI
TPT1 inh = Candida albicans TPT1 enzyme inhibitors, primary screen, biochemical, fluorescence polarization | tRNA 2'-phosphotransferase TPT1 (Candida albicans SC5314) | recombinant caTPT1, FP RNA substrate dephosphorylation | inhibition, % at 5 µM | hit rate 0.81% among 300,000 | AID 1962, 2009;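 active = inhibition above the mean of all tested compounds plus 3 SD, set per screening campaign, cut at about 24% in these data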
Rpn11 block = Rpn11 (PSMD14) deubiquitinase inhibitors, primary screen, biochemical, fluorescence polarization, uHTS; 26S proteasome non-ATPase regulatory subunit 14 (Homo sapiens), O00487; human 26S proteasome, Ub4-pepOG fluorescence polarization; 20S core pre-blocked with epoxomicin; inhibition, % at 20 µM; hit rate 0.59% among 360,000; AID 588493, 2011;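 active = inhibition at 20 µM, scaled to each plate's controls, above about 33%, limit read from the data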
Rpn11 inh conf = Rpn11 (PSMD14) deubiquitinase inhibitors, confirmation, biochemical, fluorescence polarization, single concentration | purified human 26S proteasome, Ub4-pepOG fluorescence polarization; proteasome pretreated with epoxomicin | AID 602318, 2012 | shares compounds with Rpn11 block | inhibition, % at 20 µM | hit rate 29% among 1,900
MMP-2 counter = MMP-2 enzyme inhibition, confirmation, counter-screen for RPN11 inhibitor project, biochemical, fluorescence, single concentration | hit rate 4% among 1,900 | shares compounds with Rpn11 block | AID 602330, 2012 | inhibition, % at 20 µM | recombinant MMP-2, FRET peptide cleavage fluorescence;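 note: human MMP-2 activated beforehand with APMA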
Thrombin FP = bovine thrombin protease inhibition, confirmation, counter-screen for Rpn11 inhibitor project, biochemical, fluorescence polarization, single concentration; bovine thrombin cleavage of Ub4-pepOG; inhibition, % at 20 µM; AID 602333, 2012; hit rate 13% among 1,900; shares compounds with Rpn11 block;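 active = mean inhibition at least 40% at 20 µM, or signal 3 deviations below plate average, so some actives read negative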
Large screens that a line does not name were inactive (follow-up assays come after a bar, where shown). Hits are enriched below; roughly 2.1% of the tested compounds scored in any of these assays. Cut-off read from the data, not from the text of the source, unless noted: active = inhibition above about 40%; inactive = the rest.

COc1ccc(CC(=O)N[C@@H]2c3ccccc3CC[C@H]2OCc2ccccc2)cc1	none (no result: TPT1 inh)
CCSc1nc2sc3c(c2c(=O)n1C1CCCCC1)CCN(C)C3	none (no result: TPT1 inh)
O=C(O)c1ccc(/C=C/c2nc3sc4c(c3c(=O)[nH]2)CCC4)cc1	Rpn11 block 73 | Rpn11 inh conf 91 | MMP-2 counter inactive | Thrombin FP 40
O=C(CN1CCCC1)N/N=C/c1c(O)ccc2ccccc12	Rpn11 block 46 | Rpn11 inh conf inactive | MMP-2 counter inactive | Thrombin FP inactive
CCOC1CCCC(n2cnc3c(=S)nc[nH]c32)O1 (stereo not given)	Myeloid diff MLP inconclusive (no result: TPT1 inh)
CCCCCC(=O)N1C[C@H](n2cc(C3CC3)nn2)[C@@H](O)C[C@@H]1c1ccccc1	none (no result: TPT1 inh)
Cc1csc(SC(C)C(=O)Nc2ccccc2C)n1 (stereo not given)	none (no result: TPT1 inh)
COc1ccc2c(Cl)c(C(=O)N/N=C/c3c(C)[nH]c4ccccc34)sc2c1	Rpn11 block 71.9 | Rpn11 inh conf 99.0 | MMP-2 counter inactive | Thrombin FP 52.9
COc1ccc(NC(=O)CCCC(=O)OCC(=O)c2cccc(OC)c2)cc1	none
C=CC1=C(C(=O)O)N2C(=O)C(NC(=O)Cc3ccccc3)C2SC1 (stereo not given)	Rpn11 block 138 (no result: Myeloid diff MLP) | Rpn11 inh conf inactive | MMP-2 counter inactive | Thrombin FP inactive
O=c1[nH]c(SCc2ccccc2[N+](=O)[O-])nc2nc[nH]c12	none
COc1ccc(C=NNc2ccc([N+](=O)[O-])cc2S(=O)(=O)Nc2ccccc2C(=O)O)cc1OC	none (no result: TPT1 inh)
Cn1ccc2c(N3c4ccccc4CCc4ccccc43)cc3c(c21)C1CCC3O1 (stereo not given)	Rpn11 block 49 (no result: TPT1 inh) | Rpn11 inh conf inactive | MMP-2 counter inactive | Thrombin FP inactive
O=C(NCc1ccccc1)C1c2ccccc2OCC(=O)N1Cc1ccccc1 (stereo not given)	none (no result: TPT1 inh, Rpn11 block)
CCn1c(SCC(=O)Nc2sc3c(c2C#N)CCCC3)nnc1-c1ccncc1	none
COc1ccc2cc(C#N)c(SCC(=O)N3CC(=O)Nc4ccccc43)nc2c1	Rpn11 block 48 | Rpn11 inh conf inactive | MMP-2 counter inactive | Thrombin FP inactive
COC(=O)/C=C/c1ccsc1NC(C)=O	none
COc1cc(NS(=O)(=O)c2ccc(NC(=S)NC(=O)/C=C/c3ccco3)cc2)ncn1	Rpn11 block 42 (no result: TPT1 inh) | Rpn11 inh conf 78 | MMP-2 counter inactive | Thrombin FP 47
Cc1cccc(OCCCC(=O)N2CCCCCC2)c1C	Rpn11 block 47 (no result: TPT1 inh) | Rpn11 inh conf inactive | MMP-2 counter inactive | Thrombin FP inactive
CCN1C(=O)/C(=C/c2cccs2)S/C1=N\S(=O)(=O)c1ccc(C)cc1	none
Cc1cccc(C(=O)Nc2ccc(C(=O)N/N=C/c3cccnc3)cc2)c1	none
C[C@H]1CN(c2ccc(Br)cc2)C(=O)[C@@H]1CC(=O)Nc1ccccc1	none (no result: TPT1 inh)
O=C(N[C@@H](Cc1ccccc1)C(=O)OCc1ccccc1)c1nc[nH]c1C(=O)N1CCc2ccccc2C1	none
Cc1ccc(N(CC(=O)N/N=C/c2cccs2)S(C)(=O)=O)cc1	Rpn11 block 29.0 | Rpn11 inh conf inactive | MMP-2 counter inactive | Thrombin FP inactive
COc1ccc(CCNC(=O)CN(C2CCCCC2)S(C)(=O)=O)cc1	Rpn11 block 114.0 | Rpn11 inh conf inactive | MMP-2 counter inactive | Thrombin FP inactive
COc1nc(-c2ccc(C)cc2)ccc1-c1noc(-c2cccnc2)n1	none
O=C1NC(=O)/C(=C\c2ccccc2OCc2ccc([N+](=O)[O-])cc2)N1	Rpn11 block 45.4 | Rpn11 inh conf inactive | MMP-2 counter inactive | Thrombin FP inactive

Assay outcomes as filed in PubChem BioAssay.
